# Assay results as given in ChEMBL document CHEMBL2218924, “A broad activity screen in support of a chemogenomic map for kinase signalling research and drug discovery” (Biochem J, 2013).
# Key:
# [1] = biological target: Tyrosine-protein kinase Lck (Homo sapiens) (UniProt P06239); conditions: at 10 µM
# [2] = biological target: Tyrosine-protein kinase Lck (Homo sapiens) (UniProt P06239); conditions: at 1 µM
# [3] = biological target: Tyrosine-protein kinase Lck (Homo sapiens) (UniProt P06239); conditions: at 10 µM; remark: listed apart in the source
# [4] = biological target: Tyrosine-protein kinase Lyn (Homo sapiens) (UniProt P07948); conditions: at 1 µM
# [5] = biological target: Tyrosine-protein kinase Lyn (Homo sapiens) (UniProt P07948); conditions: at 10 µM
# [6] = biological target: Mitogen-activated protein kinase 3 (Homo sapiens) (UniProt P27361); conditions: at 1 µM
# [7] = biological target: Mitogen-activated protein kinase 3 (Homo sapiens) (UniProt P27361); conditions: at 10 µM
# [8] = biological target: Mitogen-activated protein kinase 1 (Homo sapiens) (UniProt P28482); conditions: at 1 µM
# [9] = biological target: Mitogen-activated protein kinase 1 (Homo sapiens) (UniProt P28482); conditions: at 10 µM
# [10] = biological target: MAP kinase-activated protein kinase 2 (Homo sapiens) (UniProt P49137); conditions: at 1 µM
# MAP kinase-activated protein kinase 2 (Homo sapiens), sequence (P49137 whole entry, looked up): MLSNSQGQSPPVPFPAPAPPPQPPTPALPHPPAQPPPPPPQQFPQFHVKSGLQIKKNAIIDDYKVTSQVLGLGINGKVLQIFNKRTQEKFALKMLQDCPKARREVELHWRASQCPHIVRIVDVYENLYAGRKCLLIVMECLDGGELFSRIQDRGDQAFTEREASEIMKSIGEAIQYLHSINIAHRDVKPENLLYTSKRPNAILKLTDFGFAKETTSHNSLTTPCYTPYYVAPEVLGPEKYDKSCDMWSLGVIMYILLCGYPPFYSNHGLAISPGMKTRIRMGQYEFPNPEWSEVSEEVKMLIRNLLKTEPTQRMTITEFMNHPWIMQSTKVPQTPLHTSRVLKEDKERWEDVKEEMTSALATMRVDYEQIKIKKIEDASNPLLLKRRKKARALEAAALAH
# Tyrosine-protein kinase Lyn (Homo sapiens), sequence (P07948 2-512 limits assumed): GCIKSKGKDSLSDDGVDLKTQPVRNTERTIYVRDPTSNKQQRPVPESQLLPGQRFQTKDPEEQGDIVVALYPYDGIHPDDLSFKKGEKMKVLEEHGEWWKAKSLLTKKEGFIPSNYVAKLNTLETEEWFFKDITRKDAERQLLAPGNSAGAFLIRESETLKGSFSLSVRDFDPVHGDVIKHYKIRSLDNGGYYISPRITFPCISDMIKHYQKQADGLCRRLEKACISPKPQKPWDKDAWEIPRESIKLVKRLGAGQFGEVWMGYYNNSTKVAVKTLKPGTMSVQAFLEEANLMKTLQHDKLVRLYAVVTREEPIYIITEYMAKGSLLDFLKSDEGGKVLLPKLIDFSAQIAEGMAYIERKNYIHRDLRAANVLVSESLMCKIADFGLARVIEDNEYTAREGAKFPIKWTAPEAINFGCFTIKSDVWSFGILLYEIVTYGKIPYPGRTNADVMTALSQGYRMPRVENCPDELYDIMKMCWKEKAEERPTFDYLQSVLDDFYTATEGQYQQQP
# Tyrosine-protein kinase Lck (Homo sapiens), sequence (P06239 2-509 limits assumed): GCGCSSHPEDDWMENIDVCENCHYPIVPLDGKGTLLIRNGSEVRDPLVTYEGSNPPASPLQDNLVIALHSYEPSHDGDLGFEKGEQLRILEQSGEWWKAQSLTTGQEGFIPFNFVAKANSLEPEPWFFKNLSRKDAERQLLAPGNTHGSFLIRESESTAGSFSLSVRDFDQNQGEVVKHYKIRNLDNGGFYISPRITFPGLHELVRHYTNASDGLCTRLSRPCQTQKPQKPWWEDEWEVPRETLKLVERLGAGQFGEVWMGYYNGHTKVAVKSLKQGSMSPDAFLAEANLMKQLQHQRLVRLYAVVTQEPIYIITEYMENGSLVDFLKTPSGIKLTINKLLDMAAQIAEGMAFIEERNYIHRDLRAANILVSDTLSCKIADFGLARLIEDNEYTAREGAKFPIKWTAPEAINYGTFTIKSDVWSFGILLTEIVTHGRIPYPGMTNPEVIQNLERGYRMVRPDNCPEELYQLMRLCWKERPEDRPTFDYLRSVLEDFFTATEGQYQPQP
# Mitogen-activated protein kinase 1 (Homo sapiens), sequence (P28482 whole entry): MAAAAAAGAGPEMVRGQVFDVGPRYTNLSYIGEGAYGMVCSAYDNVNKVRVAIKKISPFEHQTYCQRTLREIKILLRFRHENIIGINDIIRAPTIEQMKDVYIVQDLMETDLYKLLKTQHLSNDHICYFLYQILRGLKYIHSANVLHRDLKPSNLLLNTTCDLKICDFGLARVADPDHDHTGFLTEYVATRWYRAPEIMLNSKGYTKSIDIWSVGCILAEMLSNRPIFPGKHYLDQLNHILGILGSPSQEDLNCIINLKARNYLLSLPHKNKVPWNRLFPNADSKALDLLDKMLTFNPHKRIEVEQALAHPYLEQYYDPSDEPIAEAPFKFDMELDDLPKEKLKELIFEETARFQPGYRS
# Mitogen-activated protein kinase 3 (Homo sapiens), sequence (P27361 whole entry): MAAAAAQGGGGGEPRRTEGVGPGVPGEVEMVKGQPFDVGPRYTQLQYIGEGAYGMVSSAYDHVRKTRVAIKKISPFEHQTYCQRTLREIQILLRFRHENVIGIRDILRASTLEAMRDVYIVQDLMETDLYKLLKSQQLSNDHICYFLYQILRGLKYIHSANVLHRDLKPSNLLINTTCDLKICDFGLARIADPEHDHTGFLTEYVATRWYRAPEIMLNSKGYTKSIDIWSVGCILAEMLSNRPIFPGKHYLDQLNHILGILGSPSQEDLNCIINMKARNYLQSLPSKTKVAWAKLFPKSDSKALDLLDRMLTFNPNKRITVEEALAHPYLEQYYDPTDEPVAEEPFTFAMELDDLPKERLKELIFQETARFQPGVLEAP
Compound,residual activity [1],residual activity [2],residual activity [3],residual activity [4],residual activity [5],residual activity [6],residual activity [7],residual activity [8],residual activity [9],residual activity [10]
O=C1NC(=O)c2cc(Nc3ccc(F)cc3)c(Nc3ccc(F)cc3)cc21,26%,77%,44%,35%,7%,79%,57%,103%,99%,90%
COc1ccc(C(=O)Nc2sc3c(c2C(N)=O)CCCC3)cc1OC,103%,88%,84%,69%,46%,97%,86%,111%,109%,70%
Nc1nc(Nc2ccc(S(N)(=O)=O)cc2)nn1C(=S)Nc1c(F)cccc1F,16%,8%,18%,6%,1%,29%,3%,49%,3%,44%
COc1cccc(-c2cc(=O)c3ccccc3o2)c1N,85%,103%,93%,93%,80%,106%,90%,114%,96%,99%
CC(=O)O/N=C1\C(=C2\C(=O)Nc3cc(Br)ccc32)Nc2ccccc21,13%,63%,26%,12%,4%,98%,102%,105%,93%,87%
Cc1cc2ncc(-c3ccccc3)nc2cc1C,97%,91%,101%,74%,75%,87%,86%,100%,100%,–
O=C(O)c1ccc2c3c1cccc3c(=O)n1c3ccccc3nc21,109%,95%,79%,96%,87%,117%,77%,123%,96%,86%
O=Nc1c(-c2c(O)[nH]c3ccccc23)[nH]c2ccccc12,6%,22%,17%,8%,2%,114%,101%,104%,103%,101%
O=C(Nc1cccc(Nc2cc(Nc3cccc(C(F)(F)F)c3)ncn2)c1)C1CC1,29%,85%,81%,62%,18%,96%,85%,102%,103%,89%
Cn1cc(/C=C2\C(=O)Nc3ccc(S(N)(=O)=O)cc32)c2ccccc21,14%,30%,34%,10%,1%,85%,90%,106%,103%,83%
CCOc1cc2ncnc(Nc3cccc(Br)c3)c2cc1OCC,4%,26%,8%,3%,1%,90%,55%,106%,77%,73%
O=C1c2ccccc2-[n+]2ccc3c([nH]c4ccccc43)c21,69%,81%,74%,88%,65%,85%,94%,107%,108%,81%
CC(C)n1cnc2/c(=N/c3cccc(Cl)c3)nc(NCCO)[nH]c21,37%,86%,40%,20%,2%,92%,77%,117%,78%,91%
CO[C@H]1[C@@H](OC)C[C@H](C)[C@@H](OC)C2=CC(=O)C=C(NC(=O)/C(C)=C/C=C/[C@H](OC)[C@@H](OC(N)=O)/C(C)=C/[C@@H]1C)C2=O,86%,93%,85%,85%,57%,88%,89%,105%,97%,101%
O=C1NC(=O)/C(=C/c2ccc3c(c2)OC(F)(F)O3)S1,128%,87%,91%,100%,65%,90%,77%,104%,107%,93%
O=C1Nc2cc(Br)ccc2/C1=C1/Nc2ccccc2/C1=N\O,10%,1%,19%,4%,1%,102%,80%,108%,106%,96%
COc1cc2ncnc(Nc3ccc(NC(=O)c4ccccc4)cc3)c2cc1OC,17%,30%,9%,32%,6%,88%,83%,103%,103%,108%

Compound,residual activity [1],residual activity [2],residual activity [3],residual activity [4],residual activity [5],residual activity [6],residual activity [7],residual activity [8],residual activity [9],residual activity [10]
O=c1cc(-c2cccc3c2Sc2ccccc2S3)oc(N2CCOCC2)c1,94%,112%,102%,92%,86%,110%,125%,107%,100%,100%
c1ccc(-c2n[nH]cc2-c2ccnc3ccccc23)nc1,71%,91%,66%,90%,24%,88%,83%,96%,109%,101%
Oc1ccc(Nc2nc(-c3ccc(Cl)cc3)cs2)cc1,103%,98%,79%,84%,56%,96%,81%,114%,107%,108%
O=c1c2ccccc2[nH]c(=S)n1CCN1CCC(=C(c2ccc(F)cc2)c2ccc(F)cc2)CC1,107%,83%,65%,83%,46%,88%,61%,103%,80%,97%
Nc1n[nH]c2nnc(-c3c(-c4ccccc4)nn4ccccc34)cc12,58%,94%,68%,66%,33%,21%,3%,68%,13%,102%
COc1cc2ncnc(Nc3ccc(O)c(Br)c3)c2cc1OC,7%,21%,10%,7%,-2%,68%,45%,98%,75%,106%
Cc1ccc(NC2=CC(=O)c3sc(C)nc3C2=O)cc1,80%,92%,98%,80%,71%,102%,120%,108%,106%,85%
CN(C)c1ccc(/C=C2\C(=O)Nc3ccccc32)cc1,55%,83%,71%,86%,63%,91%,69%,107%,100%,121%
CC[n+]1c(/C=C/N(C)c2ccccc2)n(-c2ccccc2)c2ccc(-c3nc4ccccc4s3)cc21,322%,92%,65%,73%,73%,111%,96%,105%,100%,95%
O=C1NC(=O)/C(=C\c2ccc3nccnc3c2)S1,84%,81%,61%,99%,89%,82%,77%,98%,96%,87%
COc1cc2ncc(-c3ccccc3)nc2cc1OC,75%,86%,80%,67%,58%,89%,81%,–,–,–
Nc1ccc2ncnc(NCCc3ccc(Oc4ccccc4)cc3)c2c1,45%,83%,20%,24%,11%,122%,74%,104%,86%,70%
NC(=O)c1ccc2[nH]c(-c3ccc(Oc4ccc(Cl)cc4)cc3)nc2c1,72%,105%,102%,91%,88%,99%,99%,102%,99%,103%
Oc1n[nH]c2nnc(-c3c(-c4ccccc4)nn4ccccc34)cc12,82%,90%,71%,71%,68%,92%,93%,101%,105%,82%
O=C(Nc1cccc(Nc2nccc(Nc3cccc(C(F)(F)F)c3)n2)c1)C1CC1,19%,57%,42%,41%,6%,89%,91%,89%,84%,115%
N#C/C(=C(\N)Sc1ccc(N)cc1)c1ccccc1C(F)(F)F,103%,110%,74%,65%,67%,95%,114%,104%,90%,70%
